Experimental data as given in PubChem BioAssay (Tox21).
Inconclusive results are not listed. A call without a number means that no potency is given here. Active and inactive are the calls of the source. The call rests on the fitted dose curve.

Test: qHTS assay to identify small molecule agonists of the hypoxia (HIF-1) signaling pathway - cell viability counter screen (AID 1224844); further: nearly all actives have a fitted effect of over 50% in size
Conditions: HRE-bla ME-180 viability, CellTiter-Glo luminescence, 17 h; series mostly up to 76.8 µM
In short: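 ME-180 HRE-bla cells, 2,000/well, 0.5% dialyzed FBS; 5 hr settle, 17 hr compound at 37C/5% CO2; CCF4-AM reporter read first, then CellTiter-Glo luminescence after 30 min RT.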
Potency means the concentration at half of the fitted maximal effect.

Row | Compound | Potency | activity change, negative = cytotoxicity
1 | OCCN(CCO)c1ccccc1 | inactive | –
2 | C[C@]12CCC(=O)C=C1CC[C@@H]1[C@@H]2CC[C@@]2(C)[C@H]1CC[C@]2(O)C(=O)CO | inactive | –
3 | Clc1cccc(-c2cc(Cl)cc(Cl)c2)c1 | 53 µM (active) | –
4 | Cc1cc2nc(N)sc2cc1C | inactive | –
5 | Cc1ccc(C=O)s1 | inactive | –
6 | O=C(O)CN(CCN(CC(=O)O)CC(=O)O)CCN(CC(=O)O)CC(=O)O | – | -7.94% [at 15.8 µM] (inactive)
7 | CN(C)CCOc1ccccc1Cc1ccccc1 | inactive | –
8 | OCc1c2ccccc2cc2ccccc12 | inactive | –
9 | CC(C)NC[C@@H](O)COc1cccc2ccccc12 | inactive | –
10 | C=Cc1ccccc1 | inactive | –
11 | CCOc1ccc(NS(=O)(=O)c2ccc(N)cc2)nn1 | inactive | –
12 | O=Cc1ccc(O)c(O)c1O | inactive | –
13 | NC(Cc1ccc(F)cc1)C(=O)O (stereo not given) | – | 1.08% [at 6.97 µM] (inactive)
14 | CC(=O)N(CC(O)CN(C(C)=O)c1c(I)c(C(=O)NCC(O)CO)c(I)c(C(=O)NCC(O)CO)c1I)c1c(I)c(C(=O)NCC(O)CO)c(I)c(C(=O)NCC(O)CO)c1I (stereo not given) | inactive | –
15 | O=C1CCN(c2ccccc2)N1 | inactive | –
16 | CC(C)NCC(O)COc1ccc(CCOCC2CC2)cc1 (stereo not given) | inactive | –
17 | CC1=C(CC(=O)O)c2cc(F)ccc2/C1=C\c1ccc(S(C)(=O)=O)cc1 | inactive | –
18 | CC(C)C1=CC2=CC[C@@H]3[C@](C)(CCC[C@@]3(C)C(=O)O)[C@H]2CC1 | 43.6 µM (active) | –
19 | CCOC(=O)C(Br)c1ccccc1 (stereo not given) | inactive | –
20 | O=c1oc2c(O)c(O)cc3c(=O)oc4c(O)c(O)cc1c4c23 | – | 0.799% [at 15.8 µM] (inactive)
